From ChEMBL document CHEMBL3988442, “University of Dundee, Small-Polar-MMV Screening Library” (2021)
For part of these data: Potency and affinity values are given separately.

How the values were obtained:
Set-up in all cases: scale not given: direction of the effect not stated beside the values
[1] = biological target: Protein translocase subunit SecA (Escherichia coli (strain K12)) (UniProt P10408); assay: Assay to Identify E. coli SecA ATPase Inhibitors; type: functional; conditions: 30 µM
[2] = biological target: T1, Ubiquitin-activating enzyme e1, putative (Leishmania donovani (strain BPK282A1)) (UniProt E9BSI1); assay: Leishmania donovani Ubiquitin Activating Enzyme (LdE1); type: functional; conditions: 30 µM
T1 sequence (whole entry): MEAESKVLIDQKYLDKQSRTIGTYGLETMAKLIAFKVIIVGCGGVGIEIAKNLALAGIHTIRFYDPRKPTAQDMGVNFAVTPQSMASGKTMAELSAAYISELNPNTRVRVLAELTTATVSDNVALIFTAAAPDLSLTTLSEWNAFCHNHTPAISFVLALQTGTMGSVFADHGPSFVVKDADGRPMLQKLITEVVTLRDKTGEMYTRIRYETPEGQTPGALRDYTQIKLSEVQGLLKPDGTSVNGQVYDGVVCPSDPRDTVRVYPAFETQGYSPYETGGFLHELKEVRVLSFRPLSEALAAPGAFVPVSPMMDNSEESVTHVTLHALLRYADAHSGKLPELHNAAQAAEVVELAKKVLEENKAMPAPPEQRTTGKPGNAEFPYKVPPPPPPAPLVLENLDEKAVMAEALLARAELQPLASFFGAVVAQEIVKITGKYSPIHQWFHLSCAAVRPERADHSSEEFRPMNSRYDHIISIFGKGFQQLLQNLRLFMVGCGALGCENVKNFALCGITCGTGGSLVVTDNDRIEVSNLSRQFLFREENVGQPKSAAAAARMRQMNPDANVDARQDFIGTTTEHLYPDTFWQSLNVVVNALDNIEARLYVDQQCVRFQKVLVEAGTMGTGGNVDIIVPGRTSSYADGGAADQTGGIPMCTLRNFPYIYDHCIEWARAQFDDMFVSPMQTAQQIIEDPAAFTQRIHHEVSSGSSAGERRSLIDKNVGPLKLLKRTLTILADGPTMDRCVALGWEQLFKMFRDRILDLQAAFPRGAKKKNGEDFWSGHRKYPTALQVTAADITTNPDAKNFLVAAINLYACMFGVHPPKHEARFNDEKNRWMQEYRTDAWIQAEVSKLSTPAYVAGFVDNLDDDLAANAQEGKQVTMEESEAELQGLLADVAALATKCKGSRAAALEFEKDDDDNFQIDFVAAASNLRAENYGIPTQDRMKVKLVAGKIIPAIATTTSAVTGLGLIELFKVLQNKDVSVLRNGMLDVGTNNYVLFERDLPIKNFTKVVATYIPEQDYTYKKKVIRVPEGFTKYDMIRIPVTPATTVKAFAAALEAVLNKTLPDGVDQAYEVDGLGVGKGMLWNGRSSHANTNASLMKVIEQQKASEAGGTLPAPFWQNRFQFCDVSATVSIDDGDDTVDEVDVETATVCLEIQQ

[3] = biological target: T2, Aspartate--tRNA(Asp/Asn) ligase (Mycobacterium tuberculosis (strain ATCC 25618 / H37Rv)) (UniProt P9WFW3); assay: Assay for Asp RNA synthetase-1 from Mycobacterium tuberculosis; type: functional; conditions: 30 µM; further: in the data most compounds retested in dose-response had high values
T2 sequence (whole entry): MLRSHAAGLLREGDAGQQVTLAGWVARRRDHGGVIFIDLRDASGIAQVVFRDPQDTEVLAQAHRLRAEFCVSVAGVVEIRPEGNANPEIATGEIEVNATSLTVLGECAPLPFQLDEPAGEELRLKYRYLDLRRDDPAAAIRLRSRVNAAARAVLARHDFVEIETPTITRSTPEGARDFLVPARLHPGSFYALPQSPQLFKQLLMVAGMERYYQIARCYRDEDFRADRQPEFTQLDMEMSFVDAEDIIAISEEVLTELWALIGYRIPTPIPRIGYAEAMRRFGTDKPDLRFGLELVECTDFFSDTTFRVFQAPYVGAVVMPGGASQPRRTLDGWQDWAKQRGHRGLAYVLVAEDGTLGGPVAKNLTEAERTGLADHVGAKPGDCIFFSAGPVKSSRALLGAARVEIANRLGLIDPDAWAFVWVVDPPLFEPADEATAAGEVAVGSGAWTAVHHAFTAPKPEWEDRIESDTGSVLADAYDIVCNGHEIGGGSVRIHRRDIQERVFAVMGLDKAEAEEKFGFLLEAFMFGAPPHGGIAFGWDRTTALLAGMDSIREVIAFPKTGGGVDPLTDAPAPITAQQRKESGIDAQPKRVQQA

[4] = biological target: Sialic acid-binding Ig-like lectin 9 (Homo sapiens) (UniProt Q9Y336); assay: Hs-Siglec9 ALPHAscreen SOP 20170721; conditions: 10 µM
Chain of Sialic acid-binding Ig-like lectin 9 (Homo sapiens) (Q9Y336 whole entry): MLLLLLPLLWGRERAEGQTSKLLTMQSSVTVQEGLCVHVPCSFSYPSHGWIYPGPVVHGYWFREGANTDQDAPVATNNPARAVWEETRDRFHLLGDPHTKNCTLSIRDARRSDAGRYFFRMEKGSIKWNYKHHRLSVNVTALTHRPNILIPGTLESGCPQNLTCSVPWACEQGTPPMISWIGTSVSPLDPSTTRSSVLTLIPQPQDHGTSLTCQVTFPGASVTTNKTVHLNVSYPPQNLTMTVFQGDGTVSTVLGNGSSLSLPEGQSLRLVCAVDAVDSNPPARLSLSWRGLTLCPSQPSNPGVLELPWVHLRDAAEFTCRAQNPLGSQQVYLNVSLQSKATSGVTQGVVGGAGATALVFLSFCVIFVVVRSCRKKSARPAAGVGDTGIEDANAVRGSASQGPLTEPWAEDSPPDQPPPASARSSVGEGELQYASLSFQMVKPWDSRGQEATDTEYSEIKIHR

Trypanosoma cruzi = assay: Trypanosoma cruzi phosphomannomutase and mannose-1-phosphate guanylyltransferase assay; type: functional; conditions: 10 µM
[5] = biological target: T3, Arginase-2, mitochondrial (Homo sapiens) (UniProt P78540); assay: in vitro enzyme assay to detect the production of urea directly proportional to the activity of Arginase II; type: functional; conditions: 33.3 µM; further: in the data most compounds retested in dose-response had high values
T3 sequence (whole entry): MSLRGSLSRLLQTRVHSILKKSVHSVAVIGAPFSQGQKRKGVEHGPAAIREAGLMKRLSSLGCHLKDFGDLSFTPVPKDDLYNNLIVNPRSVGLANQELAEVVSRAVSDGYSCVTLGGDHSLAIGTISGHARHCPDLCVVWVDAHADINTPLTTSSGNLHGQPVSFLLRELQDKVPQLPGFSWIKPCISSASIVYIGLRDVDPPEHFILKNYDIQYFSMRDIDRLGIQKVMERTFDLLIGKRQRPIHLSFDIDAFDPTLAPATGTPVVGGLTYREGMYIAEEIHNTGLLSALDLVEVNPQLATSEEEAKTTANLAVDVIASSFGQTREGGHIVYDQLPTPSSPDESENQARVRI

[6] = biological target: T4, Proteasome subunit beta (Trypanosoma cruzi) (UniProt O96673); assay: Trypanosoma cruzi proteasome chymotrypsin-like activity (TcProtChymo) assay.; further: in the data most compounds retested in dose-response had high values; type: functional; conditions: 9.37 µM
T4 sequence (whole entry): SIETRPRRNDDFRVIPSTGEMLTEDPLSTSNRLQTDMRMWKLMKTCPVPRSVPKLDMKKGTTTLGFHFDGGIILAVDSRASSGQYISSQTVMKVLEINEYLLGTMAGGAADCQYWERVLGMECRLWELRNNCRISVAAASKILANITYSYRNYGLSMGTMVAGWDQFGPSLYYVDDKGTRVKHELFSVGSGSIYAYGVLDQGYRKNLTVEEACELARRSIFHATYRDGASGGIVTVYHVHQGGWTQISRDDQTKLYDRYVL

Homo sapiens = organism: Homo sapiens; assay: To identify inhibition of the IFN signalling (Jak-Stat) pathway via expression of an eGFP reporter gene under the control of an IFN-stimulated response element (ISRE) containing MxA promoter.; type: functional; conditions: 30 µM
[7] = biological target: Shiga toxin 2 (Escherichia coli O157:H7) (UniProt P09385+P09386); assay: E. coli 0.157:H7 Shiga Toxin SOP - stx2 screening assay; type: functional; conditions: 30 µM
[8] = biological target: T5, Tyrosyl-tRNA synthetase, putative (Trypanosoma cruzi (strain CL Brener)) (UniProt Q4DSP6); assay: Trypanosoma cruzi tyrosyl tRNA synthetase (TcYRS) _High Tyrosine SOP; type: functional; conditions: 30 µM; further: in the data most compounds retested in dose-response had high values
T5 sequence (whole entry): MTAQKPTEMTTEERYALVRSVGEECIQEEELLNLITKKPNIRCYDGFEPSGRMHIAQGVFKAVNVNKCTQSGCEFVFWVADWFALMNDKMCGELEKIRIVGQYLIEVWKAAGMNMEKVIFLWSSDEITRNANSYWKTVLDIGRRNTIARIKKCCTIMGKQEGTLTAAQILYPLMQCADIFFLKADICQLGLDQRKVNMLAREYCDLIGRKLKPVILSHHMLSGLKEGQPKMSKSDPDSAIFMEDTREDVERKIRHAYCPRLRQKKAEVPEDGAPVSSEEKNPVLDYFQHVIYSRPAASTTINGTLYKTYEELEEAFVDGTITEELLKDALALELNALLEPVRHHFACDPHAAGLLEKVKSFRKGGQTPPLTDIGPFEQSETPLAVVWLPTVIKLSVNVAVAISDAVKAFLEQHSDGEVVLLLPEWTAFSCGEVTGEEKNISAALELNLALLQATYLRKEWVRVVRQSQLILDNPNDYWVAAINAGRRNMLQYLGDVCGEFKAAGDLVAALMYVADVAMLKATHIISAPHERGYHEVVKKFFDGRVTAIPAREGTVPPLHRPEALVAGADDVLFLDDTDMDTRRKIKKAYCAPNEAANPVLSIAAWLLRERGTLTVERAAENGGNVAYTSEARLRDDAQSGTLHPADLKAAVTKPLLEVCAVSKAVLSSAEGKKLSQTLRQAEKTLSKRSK

[9] = biological target: T5, Tyrosyl-tRNA synthetase, putative (Trypanosoma cruzi (strain CL Brener)); assay: Trypanosoma cruzi tyrosyl tRNA synthetase (TcYRS) SOP; type: functional; conditions: 30 µM
[10] = biological target: Chromo domain-containing protein 1 (Saccharomyces cerevisiae (strain ATCC 204508 / S288c) (Baker's yeast)) (UniProt P32657); assay: ScCHD-1 Enzyme Inhibition Assay; type: functional; conditions: 30 µM; further: in the data most compounds retested in dose-response had high values
Chain of Chromo domain-containing protein 1 (Saccharomyces cerevisiae (strain ATCC 204508 / S288c) (Baker's yeast)) (P32657 whole entry, the tested form may be a part): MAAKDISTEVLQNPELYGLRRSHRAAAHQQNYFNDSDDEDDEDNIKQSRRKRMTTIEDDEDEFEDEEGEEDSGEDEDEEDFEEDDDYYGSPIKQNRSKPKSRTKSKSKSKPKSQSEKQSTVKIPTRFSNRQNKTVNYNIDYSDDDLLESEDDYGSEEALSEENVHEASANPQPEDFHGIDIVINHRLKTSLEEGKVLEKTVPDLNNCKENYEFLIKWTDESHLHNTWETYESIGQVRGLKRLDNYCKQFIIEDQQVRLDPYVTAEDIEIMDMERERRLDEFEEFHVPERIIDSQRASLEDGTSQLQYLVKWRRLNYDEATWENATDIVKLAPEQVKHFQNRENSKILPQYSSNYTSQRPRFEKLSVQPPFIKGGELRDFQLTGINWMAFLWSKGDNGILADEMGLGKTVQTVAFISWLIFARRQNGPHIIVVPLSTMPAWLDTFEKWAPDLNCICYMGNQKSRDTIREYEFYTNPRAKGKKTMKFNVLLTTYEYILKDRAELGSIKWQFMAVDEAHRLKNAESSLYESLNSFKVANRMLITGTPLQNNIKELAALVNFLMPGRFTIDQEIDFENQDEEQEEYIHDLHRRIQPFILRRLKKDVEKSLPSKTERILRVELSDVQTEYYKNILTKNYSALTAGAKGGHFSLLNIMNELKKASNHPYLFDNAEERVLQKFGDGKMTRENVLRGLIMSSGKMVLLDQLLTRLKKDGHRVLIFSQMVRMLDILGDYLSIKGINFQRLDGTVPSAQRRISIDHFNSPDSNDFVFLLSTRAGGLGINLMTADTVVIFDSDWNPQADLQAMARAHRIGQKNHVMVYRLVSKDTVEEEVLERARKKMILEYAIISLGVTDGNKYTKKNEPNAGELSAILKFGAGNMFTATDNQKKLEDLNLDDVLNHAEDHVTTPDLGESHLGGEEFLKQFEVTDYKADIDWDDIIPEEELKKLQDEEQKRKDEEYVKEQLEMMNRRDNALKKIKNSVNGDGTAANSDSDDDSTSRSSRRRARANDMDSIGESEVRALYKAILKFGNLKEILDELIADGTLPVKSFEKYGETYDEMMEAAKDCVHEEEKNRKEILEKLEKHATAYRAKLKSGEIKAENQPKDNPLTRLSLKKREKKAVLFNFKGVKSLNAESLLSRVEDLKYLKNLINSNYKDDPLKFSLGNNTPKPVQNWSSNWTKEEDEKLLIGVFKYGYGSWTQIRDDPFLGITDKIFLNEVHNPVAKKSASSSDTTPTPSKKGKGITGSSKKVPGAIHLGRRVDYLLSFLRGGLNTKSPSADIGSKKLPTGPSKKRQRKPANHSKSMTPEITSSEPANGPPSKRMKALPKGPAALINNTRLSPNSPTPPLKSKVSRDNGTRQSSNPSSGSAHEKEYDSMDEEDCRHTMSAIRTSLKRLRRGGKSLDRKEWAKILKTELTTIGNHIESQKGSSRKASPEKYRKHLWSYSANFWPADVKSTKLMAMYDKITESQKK

Chain of Protein translocase subunit SecA (Escherichia coli (strain K12)) (P10408 whole entry): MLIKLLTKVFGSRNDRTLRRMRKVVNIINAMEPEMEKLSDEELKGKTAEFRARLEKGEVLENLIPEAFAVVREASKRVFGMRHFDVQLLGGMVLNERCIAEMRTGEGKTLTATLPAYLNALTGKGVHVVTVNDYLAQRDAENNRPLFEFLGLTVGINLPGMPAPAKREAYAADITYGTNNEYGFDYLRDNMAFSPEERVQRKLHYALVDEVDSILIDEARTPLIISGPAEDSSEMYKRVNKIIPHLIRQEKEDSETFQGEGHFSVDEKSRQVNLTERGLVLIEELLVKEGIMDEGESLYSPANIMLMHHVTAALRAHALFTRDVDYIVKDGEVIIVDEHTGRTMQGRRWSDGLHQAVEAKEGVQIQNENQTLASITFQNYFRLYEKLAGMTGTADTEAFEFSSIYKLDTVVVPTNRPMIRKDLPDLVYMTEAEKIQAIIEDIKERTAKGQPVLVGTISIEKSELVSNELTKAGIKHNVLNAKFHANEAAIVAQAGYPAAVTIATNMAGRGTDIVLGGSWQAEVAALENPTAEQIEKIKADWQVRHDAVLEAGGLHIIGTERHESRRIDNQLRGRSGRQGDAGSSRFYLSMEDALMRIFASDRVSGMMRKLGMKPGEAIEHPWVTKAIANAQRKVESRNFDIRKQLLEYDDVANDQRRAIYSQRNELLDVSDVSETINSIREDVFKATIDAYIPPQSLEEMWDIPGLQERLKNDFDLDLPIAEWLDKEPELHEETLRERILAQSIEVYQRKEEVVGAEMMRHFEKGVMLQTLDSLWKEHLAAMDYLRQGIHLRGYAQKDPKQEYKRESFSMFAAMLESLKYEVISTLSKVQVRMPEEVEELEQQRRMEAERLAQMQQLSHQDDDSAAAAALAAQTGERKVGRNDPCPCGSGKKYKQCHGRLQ

Compound	Percent Effect [1]	Percent Effect [2]	Percent Effect [3]	Percent Effect [4]	Percent Effect (Trypanosoma cruzi)	Percent Effect [5]	Percent Effect [6]	Percent Effect (Homo sapiens)	Percent Effect [7]	Percent Effect [8]	Percent Effect [9]	Percent Effect [10]
O=C1N(Cc2cccnc2)CCC12CCCNC2 (stereo not drawn)	-3.76%	16.9%	2.62%	-3.98%	-3.19%	0.913%	20%	34%	7.06%	1.93%	2.5%	-10.7%
Cc1noc(C)c1CN1CCCC2(CCN(C(=O)NC3CC3)C2)C1 (stereo not drawn)	-2.63%	22.1%	0.865%	-1.1%	-3.94%	5.94%	17.2%	16.8%	-1.92%	13.5%	15%	-10.3%
Cc1noc(C)c1CN1CCCC2(CCN(C(=O)CC3CC3)C2)C1 (stereo not drawn)	-8.86%	3.9%	1.46%	3.29%	-0.375%	2.74%	1.97%	12.4%	-4.85%	1.93%	-10%	-8.2%
c1ccc(N2CCCC3(CCN(Cc4nccs4)C3)C2)nc1 (stereo not drawn)	-1.98%	14.3%	-1.46%	3.73%	0.75%	-5.94%	18.4%	4.2%	7.26%	10.6%	20%	-11.5%
